Test results from PubChem BioAssay (EPA / NIEHS).
Calls of active or inactive are those of the source. The calls were made as follows: active = hit-call score of the fitted dose curve at least 0.9, where 1 is the maximum; inactive = score below 0.9.

assay: CCTE_Shafer_MEA_dev_per_burst_spike_percent: CCTE's Neural Network Formation Assay for Percent of Spikes in a Burst, Shafer Lab (AID 2284032)
Method: CCTE_Shafer_MEA_dev assay is conducted using Axion Biosystems 48 well microelectrode array (MEA) plates and Maestro recording system. Each well of the MEA plate contains a grid of 16 microelectrodes embedded in the culture surface. Electrically active cells, such as neurons, can be cultured over the electrodes, and electrical activity in these cells can be recorded extracellularly. The spontaneous firing of neurons is captured from each electrode on a microsecond timescale providing both temporally and spatially precise data. […] The CCTE_Shafer_MEA_dev assay uses primary cultures of rat cortical neurons. Recordings are made on days post-plating 5, 7, 9 and 12. As these cultures mature over time, neural networks develop functional activity and form cohesive networks in which electrical activity can be highly coordinated. CCTE_Shafer_MEA_dev_per_burst_spike_percent is 1 of 19 assay components of the CCTE_Shafer_MEA_dev assay. It measures the percentage of spikes (action potential firings) in a single-electrode burst (temporally-clustered group of spikes) as the total number spikes in bursts divided by the total number of spikes during a recording in a microelectrode array (MEA) using Axion Biosystems Maestro 768 channel amplifier with the AxIS adaptive spike detector. The percent of spikes in bursts is averaged across the actively bursting electrodes to report a well-mean value. To collapse across multiple recordings made on days post-plating 5, 7, 9 and 12, the trapezoidal area-under-the-curve of the component is calculated.Data from the assay component CCTE_Shafer_MEA_dev_per_burst_spike_percent was analyzed into 1 assay endpoint. This assay endpoint, CCTE_Shafer_MEA_dev_per_burst_spike_percent, was analyzed in the negative analysis fitting direction relative to DMSO as the negative control and baseline of activity. Using a type of functional reporter, gain or loss-of-signal activity can be used to understand electrical activity.
On the day prior to culture, each well was coated thoroughly with 150 uL of 0.05% polyethyleneimine (PEI, Sigma Cat P3143) in 50 mM HEPES (Sigma Cat H7523) at a pH of 8. The plate was incubated at 37C for one hour. PEI was rinsed out with 500 uL of sterile water three times. Plates were stored at 4C until the day of culture. This culture was plated at a seeding density of 1.5 x 10^5 cells/well on a 48-well MEA plate, prepared as described above. Cells were administered via a 25 uL media/laminin ([…]; Sigma Cat L2020-1MG) drop directly onto the microelectrode array, as adding the cells with the laminin results in better attachment than pre-coating with laminin. After 2 hours, an additional 475 uL of cortical media was added and the cells returned to the incubator. Exposure starts at day 0 of plating and is continued over twelve days of network development until the experiment is terminated. Cells are fed with fresh medium on DIV 5 and 9, following the recordings on those days. The entire volume of media in the well is exchanged and any vehicle or compound treatment is renewed. Complete details are found in OP-NHEERL/ISTD/SBB/TJS/2015-03-r0 (available on request, email shafer.tim@epa.gov). Measurement of the electrical activity is non-invasive, and recordings can be made from the same plate over multiple different days of the culture. In cortical neurons, this allows for the measurement of extracellular action potentials over the period during which networks form in the MEA plate.

**Q.** For `O=C1CCC(N2C(=O)c3ccccc3C2=O)C(=O)N1` (stereo not given), which outcome is on record?
**A.** inactive

**Q.** For `CCC(C)(C)C(=O)O[C@H]1C[C@@H](C)C=C2C=C[C@H](C)[C@H](CC[C@@H]3C[C@@H](O)CC(=O)O3)[C@H]21`, which AC50 is on record?
**A.** 2740 nM (active)

**Q.** For `NC(=O)NO`, which outcome is on record?
**A.** inactive

**Q.** With `O=P(OC(CCl)CCl)(OC(CCl)CCl)OC(CCl)CCl` as the compound, how does the outcome read?
**A.** inactive

**Q.** Which outcome does the source give for `Cn1c(=O)c2c(ncn2C)n(C)c1=O` here?
**A.** inactive

**Q.** Which outcome does the source give for `COc1ccc(-n2nc(C(F)F)cc2-c2ccc(S(C)=O)cc2)cc1` (stereo not given) here?
**A.** inactive

**Q.** With `CNCc1ccc(NC(=O)c2c[nH]c3c2C(=O)CCC3)cc1` as the compound, how does the AC50 read?
**A.** 1980 nM (active)

**Q.** With `CC[C@H](C)C(=O)O[C@H]1C[C@@H](C)C=C2C=C[C@H](C)[C@H](CC[C@@H]3C[C@@H](O)CC(=O)O3)[C@H]21` as the compound, how does the AC50 read?
**A.** 10000 nM (active)

**Q.** With `CC[C@H]1OC(=O)[C@H](C)[C@@H](O[C@H]2C[C@@](C)(OC)[C@@H](O)[C@H](C)O2)[C@H](C)[C@@H](O[C@@H]2O[C@H](C)C[C@H](N(C)C)[C@H]2O)[C@](C)(O)C[C@@H](C)C(=O)[C@H](C)[C@@H](O)[C@]1(C)O` as the compound, how does the outcome read?
**A.** inactive

**Q.** With `Nc1nc2ncc(CNc3ccc(C(=O)N[C@@H](CCC(=O)O)C(=O)O)cc3)nc2c(=O)[nH]1` as the compound, how does the outcome read?
**A.** inactive
